In the library only some 1.1% were active in any assay of this set; here they are far more common.
VDR inh – blocks the human vitamin D receptor; P11473; VDR-SRC2-3 peptide fluorescence polarization, 2 h; Potency, µM, for the others: max response, negative = inhibition, hits mostly inhibitors; actives 0.93% (n = 400,000)
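VDR–SRC2-3 interaction, FP format. Cmpds 23 nl via pintool, brief spin, 2 h ambient incubation.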
Pin1 inh – human Pin1 inhibition. Q13526. Pin1 FP peptide displacement, HiFluor488, 10 min. Potency, µM (titrated, usually from 115 µM), inactives show at the top dose activity, negative = inhibition, usual class: inhibitors. actives 0.009% (n = 390,000). AID 504891; active = well fitted inhibition curve with a large enough effect in the polarisation, with a control signal flat, not every such curve was filed as active; inconclusive = small, poorly fitted or top-dose-only effect, or effect the other way, or a change in a side signal; inactive = no such curve, though single readings can be large or run the other way; the % refers to the polarisation
Target sequence (Q13526 whole entry, looked up): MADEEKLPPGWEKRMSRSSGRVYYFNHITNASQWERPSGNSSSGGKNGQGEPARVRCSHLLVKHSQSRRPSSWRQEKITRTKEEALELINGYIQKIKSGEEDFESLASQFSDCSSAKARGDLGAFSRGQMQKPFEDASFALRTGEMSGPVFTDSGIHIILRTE
Tb PGK inh – blocks T. brucei phosphoglycerate kinase; P07378; PGK/GAPDH coupled, Kinase-Glo luminescence, 60 min; Potency, µM (top dose mostly 57.5 µM), for inactives: at the highest dose activity change, negative = inhibition, actives largely listed as inhibitors; actives 0.043% (n = 380,000); also: nearly all actives have a fitted effect of over 60% in size
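Recombinant glycosomal PGK reaction used 1,3-bisphosphoglycerate generated in-well by GAPDH (100nM final) in 100mM TEA pH 7.6, 5mM MgCl2, 0.01% Tween-20. After 60 minutes at room temperature, ATP was read by Kinase-Glo Plus luminescence end-point.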
Tb PFK inh – blocks T. brucei phosphofructokinase; O15648; T. brucei PFK, ADP-Glo luminescence; Potency, µM (highest dose often 57.5 µM), inactives show at the top dose activity, negative = inhibition, hits mostly inhibitors; actives 0.17% (n = 330,000); AID 485367;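 also: 0% = uninhibited 1x PFK enzyme wells and -100% = no-enzyme wells; nearly all actives have a fitted effect of over 60% in size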
Target sequence (O15648 whole entry, looked up): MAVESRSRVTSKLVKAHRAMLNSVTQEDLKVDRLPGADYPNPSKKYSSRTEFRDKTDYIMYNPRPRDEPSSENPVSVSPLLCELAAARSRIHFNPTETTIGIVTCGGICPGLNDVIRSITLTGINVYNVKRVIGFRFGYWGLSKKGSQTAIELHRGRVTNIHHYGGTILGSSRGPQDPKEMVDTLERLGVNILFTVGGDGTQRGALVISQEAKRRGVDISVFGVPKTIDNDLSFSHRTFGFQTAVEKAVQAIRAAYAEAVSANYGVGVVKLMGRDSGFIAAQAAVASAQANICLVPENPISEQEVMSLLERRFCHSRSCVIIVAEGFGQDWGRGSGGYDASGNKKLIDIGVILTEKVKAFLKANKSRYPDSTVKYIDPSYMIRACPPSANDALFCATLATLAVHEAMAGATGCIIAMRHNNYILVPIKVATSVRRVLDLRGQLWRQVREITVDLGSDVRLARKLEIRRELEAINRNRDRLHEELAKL
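ADP-Glo luminescence quantified ADP after 45 min at room temperature, with 1.25 nM T. brucei PFK, 0.1 mM ATP and 0.5 mM fructose-6-phosphate in pH 8.0 TEA buffer. qHTS titrations up to 57 µM; curves classified by quality.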
GLS inhibitor – inhibitors of human glutaminase (GLS). AID 624170. actives 0.21% (n = 410,000). O94925. Potency, µM (titrated, usually from 45.5 µM), without a hit: top-dose activity change, negative = inhibition, usual class: inhibitors. GLS enzymatic activity, qHTS titration
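Enzyme dispensed in phosphate buffer (45 mM, pH 8.2, 0.02% Tween-20), compounds pinned in, then 1 mM L-glutamine solution and the glutamate oxidase–HRP–Amplex Red mix added; fluorescence read immediately and again after 30 min at room temperature.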
Active calls of the source: *; i = inactive; ? = inconclusive; / = not tested or not shown; ! = not confirmed by another sample. Unless noted, calls follow the shape of the dose curve; as a rule, active = well fitted curve in the direction sought with a large enough effect; inconclusive = small, poorly fitted or top-dose-only effect, or another doubt; inactive = no such curve, though single readings can be large; an effect the other way counts as inactive or inconclusive. Unless noted, % is scaled to controls: 0 for no effect and ±100 for the full control effect; potency is read from the fitted curve at half-maximal effect.

SMILES	VDR inh	Pin1 inh	Tb PGK inh	Tb PFK inh	GLS inhibitor
CCN1CCC2(CC1)N=C(c1ccc(F)cc1)C(=S)N2C(=O)c1ccc(C(C)(C)C)cc1	79µM*	0%	-2%	-19%	6%
COc1ccccc1C1N=C(Nc2nc3ccccc3o2)NC2=C1C(=O)CC(C)(C)C2 (stereo unspecified)	-3%	-2%	/	/	/
CN(C)c1ccc(N=Cc2ccco2)cc1	2µM*	11%	-3%	-12%	39%
CC(=O)OCOC(=O)CN(CC(=O)OCOC(C)=O)c1ccccc1OCCOc1ccccc1N(CC(=O)OCOC(C)=O)CC(=O)OCOC(C)=O	1%	/	/	/	/
Cc1cccc(CSCCNC(=O)CN(c2ccccc2)S(=O)(=O)N(C)C)c1	-2%	-4%	/	/	-10%
COc1ccc(OC)c(S(=O)(=O)Nc2ccccc2C)c1	-4%	-5%	-5%	21%	3%
Cc1cccc(C(=O)n2c(=S)nc3ccccn32)c1	79µM*	6%	-15%	-1%	?
O=S(=O)(O)c1cc(O)c(N=Nc2ccc(O)cc2O)c2ccccc12	52%	/	25µM*	/	?
O=C(NN1C(=O)/C(=C/C=C/c2ccco2)SC1=S)c1ccncc1	52%	?	14µM*	?	7.9µM*
CCCCN1C(=O)/C(=C(/C#N)C(=O)N2CCCC2)c2ccccc21	45µM*	5%	-6%	5%	1%
CCCC(=O)N(c1ccc2oc(=O)sc2c1)S(=O)(=O)c1ccccc1	?	-5%	-2%	5%	9%
CC(/C=C1\SC(=S)N(CC(=O)O)C1=O)=C\c1ccccc1	45µM*	-6%	-6%	-10%	1%
COc1cccc(CNC(=O)CCc2c(C)nc3c(c(C)nn3-c3ccc(C)c(C)c3)c2C)c1	0%	4%	-1%	/	-3%
CC(C)[C@H](O)CC[C@@H](C)C1CC[C@H]2C3CC=C4C[C@@H](O)CC[C@]4(C)C3CC[C@]12C (stereo partly specified)	-9%	/	/	/	/
Cc1nn2c(C)c(C(=O)NCc3cccc(Br)c3)cnc2c1-c1ccccc1	-1%	45%	8%	/	8%
CCC(CC)c1nnc(NC(=O)c2ccc3c(c2)OCO3)s1	79µM*	-2%	-10%	?	?
CC(C)C[C@H](NC(=O)[C@@H]1Cc2c([nH]c3ccccc23)C2c3ccccc3C(=O)N21)C(=O)N1CCC[C@@H]1C(=O)O (stereo partly specified)	-5%	?	9%	-5%	13µM*
Nc1ccc(O)c([N+](=O)[O-])c1	4%	-1%	-3%	-6%	40µM*!
Cc1csc(=O)n1CC(=O)OCC(=O)NNC(=O)c1ccc(Cl)cc1	7%	1%	6%	-1%	7%
CCCCCCCCC1OC1CCCCCCCC(=O)O (stereo unspecified)	0%	/	/	/	/
Cc1ccc(Cn2c(C(C)Nc3nc(-c4ccc(C)cc4)cs3)nc3cc(Cl)c(Cl)cc32)cc1 (stereo unspecified)	2%	35%	?	-3%	10µM*
COc1ccc(OC)c(-c2csc(NC(=O)COC(=O)C3CCC3)n2)c1	-6%	-3%	i	-2%	0%
CN(Cc1ccccc1F)C(=O)c1cccc(NC(=O)CC2SC(N3CCCCC3)=NC2=O)c1 (stereo unspecified)	-7%	-4%	-5%	/	15%
CCn1c(=O)cc(OCC(=O)O)c2ccccc21	-7%	1%	9%	1%	3%
Cc1ccccc1NC(=O)c1c(NC(=O)C(C)Oc2cccc(Cl)c2)sc2c1CCCC2 (stereo unspecified)	?	-6%	4%	/	6%
SMILES	VDR inh	Pin1 inh	Tb PGK inh	Tb PFK inh	GLS inhibitor
COCCOC(=O)/C(=C/c1ccc(OC(=O)c2ccccc2)cc1)C(C)=O	22µM*	-6%	i	-5%	-7%
COc1ccc(Cl)cc1NC(=O)C1Cc2cc(S(=O)(=O)N3CCCC3)ccc2N1C(C)=O (stereo unspecified)	-4%	16%	7%	-3%	3%
COc1ccc(CC(=O)NC2CC(=O)N(c3cccc(F)c3)C2)cc1OC (stereo unspecified)	-4%	2%	i	/	4%
CN(C)c1ccc(-c2cc(-n3ccnc3)ncn2)cc1	50µM*	/	/	/	/
O=C(CC(Sc1ccc(Br)cc1)C(=O)O)c1ccc(F)cc1 (stereo unspecified)	13µM*	-20%	/	14%	15%
CCN(CC)CCOC(=O)c1ccc(N)cc1Cl	/	/	/	/	-3%
Cc1ccnc(NC(c2ccccc2)c2ccc3cccnc3c2O)c1 (stereo unspecified)	?	1%	-7%	/	17%
NCCNCCN	16µM*	/	/	/	-21%
CSc1ccc(-c2nc3cccc(C)n3c2Nc2ccc3c(c2)OCO3)cc1	-5%	-5%	-10%	/	-6%
CSc1nc(N)c2ncn([C@@H]3O[C@H](COP(=O)(O)OP(=O)(O)O)C(O)[C@H]3O)c2n1 (stereo partly specified)	2%	/	/	/	/
CCCOc1ccc(F)cc1-c1cc(C(=O)Nc2ccc(C(C)C)cc2)[nH]n1	/	/	/	/	-1%
O=C(CSc1nccn1-c1ncc(C(F)(F)F)cc1Cl)c1ccc(Cl)cc1	45µM*	2%	-5%	1%	3%
COc1cccc2c1ncc1c(-c3ccc(C)cc3)nn(-c3cccc([N+](=O)[O-])c3)c12	3%	1%	13%	/	1%
CC(C)C[C@H](N)c1nnc(S(=O)(=O)Cc2cccc(F)c2)o1	18µM*	-1%	-7%	-2%	8%
COc1ccc2nc(NNC(=O)c3cc(=O)c4ccccc4o3)sc2c1	32µM*	52%	-7%	5%	19%
Cc1ccc(CCNC(=O)Cn2ncc3c(=O)oc4ccccc4c32)cc1	-14%	-12%	-1%	/	-11%
O=S1(=O)CC(O)C(NCc2ccco2)C1 (stereo unspecified)	?	-1%	4%	-2%	-4%
Cc1cccc(-c2nc3scc(CCNS(=O)(=O)c4ccc5c(c4)OCCO5)n3n2)c1	19%	-1%	-7%	/	-7%
Cc1oc(-c2ccccc2F)nc1CS(=O)CC(=O)NC(C)C (stereo unspecified)	-1%	-10%	-12%	/	-1%
COc1cc2cc(Oc3ccc4ccc(=O)oc4c3)c(=O)oc2cc1O[C@@H]1O[C@H](CO)[C@@H](O)[C@H](O)[C@H]1O	-28%	?	-24%	-2%	18µM*
CCOc1ccc(CNc2ccc(N3CCCC3)cc2)cc1	4µM*	12%	-7%	-1%	6%
CCOc1ccc(NC(=O)Cn2cc(C(=O)CC)c3ccccc32)cc1	79µM*	6%	/	2%	-9%
Oc1c(Cl)cc(Cl)cc1/C=N/c1nccs1	79µM*	?	-12%	-5%	-12%
CCCOC(=O)c1c(NC(=O)C(C)Sc2nc(-c3ccccc3)cc(C(F)(F)F)n2)sc(C(=O)N(C)C)c1C (stereo unspecified)	?	7%	4%	/	1%
Cn1nnnc1SCC1=C(C(=O)O)N2C(=O)[C@@H](NC(=O)[C@H](OC=O)c3ccccc3)[C@H]2SC1	/	/	/	/	22µM*
CCCCC(CC)COC(=O)C(C#N)=C(c1ccccc1)c1ccccc1 (stereo unspecified)	-21%	-3%	i	?	-13%
CCOc1ccc(S(=O)(=O)NCCc2c(C)[nH]c3c(Cl)cccc23)cc1C	0%	-6%	-2%	/	3%
Cc1ccc(Cl)cc1N1CCN(C(=O)c2ccc(C)c(-n3c(C)nc4cccnc43)c2)CC1	7%	?	i	/	2%

Assay outcomes (PubChem BioAssay)
